High-throughput results as filed in PubChem BioAssay.
Only some compounds are listed: those with a hit (about 21% of all), similar ones and a draw of the others.
Pf growth 96h – Primary qHTS for delayed death inhibitors of the malarial parasite plastid, 96 hour incubation; Potency, µM (top dose mostly 28.7 µM), for inactives: at the top dose activity change, negative = inhibition, most hits filed as inhibitors; AID 504834, 2011; hit rate 6.9% among 320,000; P. falciparum luciferase reporter growth, 96 h; also: potency is read from the fitted curve at half-maximal effect; % is scaled to controls: 0 for no effect and ±100 for the full control effect
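Infected RBCs, 2% Hct / 0.05% parasitemia final; luciferase-reporter P. falciparum; cpd 96 h, 37 C, 5% CO2; luciferase detection reagent; luminescence.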
NS1 inh – qHTS Assay for Inhibitors of Influenza NS1 Protein Function; Potency, µM (doses to about 46.1 µM), inactives show top-dose activity, positive = more growth; hit rate 0.4% among 270,000; calls by dose curve; also: potency is read from the fitted curve at half-maximal effect; actives are rising curves; nearly all actives have a fitted effect of over 50% in size
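S. cerevisiae expressing influenza A NS1, grown in glucose, washed, then diluted 1:100 into pH 6.0 -URA galactose medium with 23 nl compound. Growth recovery read as OD600; NS1-free strain serves as control.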
Pf growth 48h – Primary qHTS for delayed death inhibitors of the malarial parasite plastid, 48 hour incubation; P. falciparum luciferase growth in erythrocytes, 48 h; Potency, µM (doses to about 28.7 µM), inactives show at the highest dose activity change, negative = inhibition, actives largely listed as inhibitors; AID 504832, 2011; hit rate 5.9% among 310,000; also: potency is read from the fitted curve at half-maximal effect; % is scaled to controls: 0 for no effect and ±100 for the full control effect
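Here the parasites carry a stable luciferase gene and grow inside erythrocytes in Albumax-based RPMI medium with compound for one erythrocytic cycle. Activity is scored as loss of luminescent signal.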
Sm TGR block – qHTS Assay for the Inhibitors of Schistosoma Mansoni Peroxiredoxins. hit rate 3% among 360,000. AID 485364, 2010. Potency, µM (series often up to 114 µM), inactives show at the highest dose activity change, negative = inhibition, actives largely listed as inhibitors. Schistosoma mansoni thioredoxin glutathione reductase (TGR), Q962Y6. purified TGR, DTNB reduction, TNB absorbance 405 nm; also: potency is read from the fitted curve at half-maximal effect; % is scaled to controls: 0 for no effect and ±100 for the full control effect; nearly all actives have a fitted effect of over 60% in size
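First, TGR (20 nM dispensed) and NADPH were mixed with compound. Second, a 15 min room-temperature incubation followed. Third, further NADPH and then DTNB were added to start the reaction. Finally, TNB absorbance was monitored kinetically.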
CHX counter – Cycloheximide Counterscreen for Small Molecule Inhibitors of Shiga Toxin; hit rate 12% among 300,000; cell reporter, cycloheximide protein synthesis inhibition counterscreen; max response, %; in the data active = max response mostly above about 13%, no sharp cut-off; inactive = mostly below about 14%; also: read at 38.3 µM for the half of the compounds with a filed dose; 0% is about no effect
Shiga inhibitor – A qHTS for Small Molecule Inhibitors of Shiga Toxin. Vero cells, Shiga toxin protein synthesis inhibition reporter. inhibition, % at 38.7 µM. hit rate 9.2% among 290,000; in the data active = inhibition mostly above about 28%, no sharp cut-off; inactive = mostly below about 43%; also: 0% is about no effect
* = called active by the depositor; ? = inconclusive; . = no result shown; + = active, no number; [ ] = another dose, or the depositor's remark. Unless noted, calls follow the shape of the dose curve; as a rule, active = well fitted curve in the direction sought with a large enough effect; inconclusive = small, poorly fitted or top-dose-only effect, or another doubt; inactive = no such curve, though single readings can be large; an effect the other way counts as inactive or inconclusive.

SMILES	Pf growth 96h	NS1 inh	Pf growth 48h	Sm TGR block	CHX counter	Shiga inhibitor
CSc1ccc(Cc2ccc(Cl)cc2Cl)nn1	38%	-16%	33%	-26%	22*	38
COc1ccc(S(N)(=O)=O)cc1C(=O)OCCCC(=O)c1ccccc1	15µM*	.	?	-18%	.	.
O=C(Nc1ccccc1-c1nnc(SCc2ccc(Cl)cc2)o1)c1ccccc1	0%	-2%	13µM*	-4%	-1	5
COc1cccc(CN2CC34CC(c5ccc(C(C)=O)cc5)C(CC3S2(=O)=O)O4)c1 (configuration not stated)	.	.	.	.	-4	-7
CCC(=O)NC(c1ccc(C)cc1)c1cc([N+](=O)[O-])c2cccnc2c1O (configuration not stated)	20%	15%	?	-29%	1	-6
Cc1cccc(C(=O)N/N=C/c2ccc(OC3CSC3)cc2)c1	12%	0%	?	8%	24*	15
Cc1ccc(Cl)cc1NC1=C/C(=N\S(=O)(=O)c2cccs2)c2ccccc2C1=O	0.15µM*	-51%	.	-17%	-1	-10
Cc1ccc2nc(N)[nH]c(=O)c2c1Sc1ccncc1	2.1µM*	.	4.8µM*	.	.	.
CCOC(=O)C1(Cc2cccc(Cl)c2)CCCN(C(=O)CCC(=O)N(C)C)C1 (configuration not stated)	?	-3%	5%	8%	-2	1
COc1ccc(C(=O)NC(=S)Nc2ccc3[nH]c(=O)[nH]c3c2)c(OC)c1	18%	-11%	47%	1%	21*	35
COc1ccc(C2=NN(C(=O)CSc3ncccn3)C(c3cccc(OC)c3OC)C2)cc1 (configuration not stated)	?	.	?	14%	-1	7
O=C(c1ccc(Cl)c(S(=O)(=O)N2CCCC2)c1)N1CCN(c2ccccn2)CC1	?	-8%	.	8%	-3	-19
O=C1c2ccccc2C(=O)N1CCc1nc(-c2ccccn2)no1	.	-17%	99%	0%	28*	58*
CN1CCN(C(=O)c2cnn3c(C(F)(F)F)cc(-c4cccs4)nc23)CC1	?	5%	-14%	4%	-3	-9
COc1cccc(C(=O)Nc2nc(C)cs2)c1	85%	-16%	122%	6%	35*	68*
Cc1cc(=O)[nH]c(Nc2ccccc2C)n1	?	5%	-11%[0.00184 µM]	15%	-1	-8
CC(C)(C)C(=O)NC(=S)NNC(=O)c1ccc(-c2ccccc2)cc1	0%	-70%	?	4%	-2	-8
COc1ccc(NC(=O)c2nn(C34CC5CC(CC(C5)C3)C4)cc2[N+](=O)[O-])cc1	-1%	-2%	4.7µM*	-1%	-3	-22
Cc1c(CN2CCC(CO)(CCOc3ccccc3)CC2)[nH]c2c(Cl)cccc12	13%	-1%	?	4%[57.1 µM]	-2	-26
CC(=O)NCCNC(=O)CCCc1nnc2n(C)c(=O)c3sccc3n12	.	.	.	1%	.	.
Cc1cccc2c1[nH]c1nc(N/N=C\c3ccco3)nnc12	-24%	13%	-9%	-13%	15	-11
Cn1c(CCN2CCCCC2)nc2cc(NC(=O)COc3ccc(Cl)cc3)ccc21	?	0%	?	-3%	-5	3
Cn1c(=O)c2c(nc(CN3CCc4ccccc4C3)n2CCc2ccccc2)n(C)c1=O	.	-4%	.	.	.	.
CCOc1ccc(-c2nc(CSc3nnc(C)s3)cs2)cc1OC	.	-66%	26%	-10%	37*	89*
Cc1ccc(C)c(N2CCN(C(=O)Cn3cnc4sc(C)c(S(=O)(=O)N5CCN(c6ncccn6)CC5)c4c3=O)CC2)c1	.	.	.	6%	.	.
SMILES	Pf growth 96h	NS1 inh	Pf growth 48h	Sm TGR block	CHX counter	Shiga inhibitor
N/C(=N\c1nc2ccccc2o1)NC(=O)c1ccccc1F	333%	-6%	80%	-27%	47*	100*
COCCCNC(=O)c1sc2nc3n(c(=O)c2c1C)CCC3	.	.	.	11µM*	.	.
Cc1ccc(C(=O)NCCCNC(=O)c2ccccn2)cc1	26%	12%	5%	-1%	-4	-11
Cc1c(C(=O)OC/C(O)=C(\C#N)c2nc3ccccc3[nH]2)oc2ccc(Br)cc12	?	3%	-5%	-21%	-3	-7
CCCCCCC(=O)Nc1nc(C)c(-c2csc(Nc3ccc(Cl)cc3)n2)s1	2.9µM*	18%	10µM*	10%	-2	-17
O=C(CN1CCOCC1)N/N=C/c1cc2ccccc2nc1Cl	1.5µM*	22%	24%	-3%	10	9
Cc1cc2c3c([nH]c2cc1S(=O)(=O)N1CCC2(CC1)OCCO2)CC(C)(C)CC3=O	?	1%	8.3µM*	-9%	-3	-5
COc1ccc(Nc2nc(Cl)nc(Nc3ccc(OC)cc3OC)n2)c(OC)c1	18%	12%	-8%	?	-4	-2
CCOc1cccc(NCc2cc3c(C(C)(C)C)nn(-c4ccccc4)c3[nH]c2=O)c1	.	10%	?	-6%	-2	-15
COc1cc(CC(CC(=O)O)CC(C)OCc2ccccc2)cc(OC)c1 (configuration not stated)	40%	3%	-9%	-1%	-2	3
COc1cc(O)sc1C=Nc1ccc(Cl)cc1Cl	0%	.	32%	-13%	14	12
CCOc1cccc(C=Nc2cc(C)cc(C)c2O)c1O	.	-70%	?	4µM*	9	22
CC(=O)c1ccc(S(=O)(=O)N(C)CC(=O)N2CCCCCC2)cc1	-9%	6%	4%	-34%	-1	-3
CCOc1ccc(OCCN2C(=O)NC(Cc3c[nH]c4ccccc34)C2=O)cc1 (configuration not stated)	-53%	-7%	.	7%	3	3
O=C1SC(c2ccccc2)=C/C1=C\N1CCCCC1	?	-53%	5%	0%	23	45
O=C(Nc1nc(-c2ccccn2)cs1)c1cc(Cl)ccc1[N+](=O)[O-]	2.3µM*	.	13µM*	-25%	11	21
COc1ccc(OC)c(C2=NOC(C(=O)N3CCCc4ccccc43)C2)c1 (configuration not stated)	.	-117%	5%	-12%	56*	84*
O=C(Nc1nc(-c2cccc([N+](=O)[O-])c2)cs1)c1cccc([N+](=O)[O-])c1C(=O)O	12%	-2%	10%	-15%[57.1 µM]	2	24
O=S(=O)(Nc1cc(Sc2cccc3cccnc23)c(O)c2ccccc12)c1ccc(F)cc1	7%	-18%	2.6µM*	3.5µM*	24*	+
CCOc1ccc(N(CC(=O)NCc2cccnc2)S(=O)(=O)c2ccc(F)cc2)cc1	31%	8%	-15%	0%	-2	-2
CN1CCN(C(=O)c2ccccc2-c2nc(-c3ccccc3)no2)CC1	-9%	-8%	22%	-8%	22*	62
CCCNC(=O)NC(=O)CN1C(=O)NC(C)(c2ccc(C)cc2)C1=O (configuration not stated)	13µM*	3%	-18%	0%	6	7
c1ccc(-c2cc(-c3nn4c(-c5ccco5)nnc4s3)c3ccccc3n2)cc1	.	16%	3.7µM*	20µM*	-1	-5
CC(=O)N1CCCc2cc(S(=O)(=O)N3CCC(C(=O)NCc4ccccc4)CC3)ccc21	.	.	.	10%	.	.
